Data on 85 compounds can be found in PubChem BioAssay AID588852 (The Scripps Research Institute Molecular Screening Center, 2011).

Structures are written as SMILES. Hit rate of the full screen: of about 360,000 compounds, about 4,600 (1.3%) were called active. The list comes from a sample in which actives are over-represented; it also holds similar structures and randomly drawn compounds. Values without a mark were called inactive.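 How the source made its calls: active means percent inhibition above its own plate's cutoff, namely the mean of that plate's compound wells plus 3 SD; inactive means the rest.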 Peptide text beside a SMILES is read from it. * marks the point of attachment. Bz = O=C(c1ccccc1)*

The assay deals with Muscarinic acetylcholine receptor M1 (Homo sapiens) (UniProt P11229). Nature of the assay: human M1 muscarinic receptor antagonists, primary screen, CHO-K1 cells, Fluo-8 calcium fluorescence, 1536-well (AID 588852).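 Further: peak over basal fluorescence ratio during 140 s after agonist addition; 0% = ACh EC80 plus DMSO and 100% = DMSO alone without agonist.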 Conditions: CHO-K1 hM1, Fluo-8 calcium fluorescence, ACh EC80 antagonist; at 3 µM; stronger effect = higher value.
Chain of Muscarinic acetylcholine receptor M1 (Homo sapiens) (P11229 whole entry, looked up): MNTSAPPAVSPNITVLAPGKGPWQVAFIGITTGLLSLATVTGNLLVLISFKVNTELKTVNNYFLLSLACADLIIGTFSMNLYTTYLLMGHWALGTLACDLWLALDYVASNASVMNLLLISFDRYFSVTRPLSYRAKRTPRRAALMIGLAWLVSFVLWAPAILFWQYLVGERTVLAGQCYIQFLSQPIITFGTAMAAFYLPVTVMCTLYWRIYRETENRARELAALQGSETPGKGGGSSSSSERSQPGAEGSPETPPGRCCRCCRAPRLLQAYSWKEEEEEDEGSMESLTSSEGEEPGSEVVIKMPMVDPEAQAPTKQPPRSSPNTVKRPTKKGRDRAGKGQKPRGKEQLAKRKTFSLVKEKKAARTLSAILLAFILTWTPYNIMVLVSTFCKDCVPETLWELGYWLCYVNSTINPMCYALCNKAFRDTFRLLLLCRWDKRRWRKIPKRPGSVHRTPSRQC
By inhibition is commonly meant the relative decrease from the control value, in per cent. In the case of `C=CCOc1ccc(/C=C/C(=O)OCC(=O)NCC2CCCO2)cc1` (stereo not given), the inhibition was -1.61%. The result for `COc1ccccc1C(CNC(=O)c1cccc(S(=O)(=O)Nc2ccc(F)cc2)c1)N(C)C` (stereo not given) reads 100% (active); that for `CCOC(=O)c1ccc(N2C(=O)CC(N3CCC(C(=O)OCC)CC3)C2=O)cc1` (stereo not given), 2.05%. To `CCOC(=O)[C@H]1[C@H]2COc3ccccc3[C@@H]2N2C(=O)CN(Cc3ccccc3)C(=O)[C@@]12C` belongs 7.51%; to `Cn1ccnc1SCC(=O)Nc1ccc2c(c1)OCCO2`, -13.9%; to `COc1cccc2c1OCC(CN1CCN(C3CCCCC3)C(CCO)C1)=C2` (stereo not given), 28%.

Take `NC(=O)CC[C@@H]1NC(=O)[C@@H]2CCCN2C(=O)c2cc([N+](=O)[O-])cc(F)c2NCCC[C@@H](C(N)=O)NC1=O`: the inhibition was -13.1%. The result for `CN1C=CC=C/C1=C1\SC(=S)N(Cc2ccccc2)C1=O` reads 19.7%. The result for `COc1ccc(NC(=O)N2CCC(Cc3ccccc3)CC2)cc1` reads -2.81%; that for `C=CCn1c2c(c3ccccc31)CCC2`, 3.67%. To `CN(C(=O)CN1CCN(c2cc(-c3ccc(OCc4ccccc4)cc3)ncn2)CC1)c1ccccc1` belongs 30.1% (active); to `Cc1ccc(C)c(NC(=O)C(OC(=O)c2ccc(C)s2)c2ccccc2)c1` (stereo not given), -2.69%.

On to `CCCCc1nc2ccc(F)cc2cc1C`, for which the inhibition is -6.44%. As to `O=C(Nc1ccc2ccccc2c1)Nc1ccc2snnc2c1`, the inhibition is 32.8% (active). To `COC(=O)c1ccc2c(c1)S(=O)(=O)NC(=NCCCN1CCOCC1)S2` belongs -10.8%; to `NC(c1csc(NC(=O)Nc2cccc(C(F)(F)F)c2)n1)C1CCCCC1` (stereo not given), 2.03%; to `CCN(CCCNC(=O)c1ccc2c(c1)NC(=O)CN2C)c1cccc(C)c1`, 8.18%.

Turning to `COc1ccccc1C(=O)Nc1ccnn1C1CCN(C(=O)C(C)(C)C)CC1`, the inhibition is 47.4% (active). Take `CCc1cc2c(N3CCN(c4nnc(CC)s4)CC3)ncnc2s1`: the inhibition is 6.82%. To `CCCN(CCC)S(=O)(=O)c1cc2c(cc1Br)CCN2C(=O)CC` belongs -3.69%; to `CC1(C)CC(=O)C=C(N2CCOCC2)C1`, -7.94%; to `COc1cccc(NC(=O)C2c3cc(OC)c(OC)cc3C(=O)N(C)C2c2cccnc2)c1` (stereo not given), -10.6%. The result for `Cc1cc(=O)oc2c3c(cc(OCC(=O)NCC(O)c4ccccc4)c12)OC(C)(C)CC3` (stereo not given) reads -9.2%; that for `CCN(CC)c1ccc(NC(=O)CN2CCN(c3ccccn3)CC2)cc1`, -1.84%.

As for `Cc1ccc(C(C)C)cc1OCC(=O)Nc1ccccc1N1CCCC1`, the inhibition was -19.6%. To `CCn1cc(-c2cc(C(=O)O)on2)c(C)n1` belongs -5.04%; to `COc1cc2ccccc2cc1C(=O)Nc1ccc(S(=O)(=O)Nc2cc(C)on2)cc1`, 103% (active); to `O=C(NC(Cc1ccccc1)C(=O)N1CCCC1C(=O)O)c1ccccc1` (stereo not drawn) (Bz-Phe-Pro-OH; configuration not given here), -9.18%. Regarding `CC(C)(C)NC(=O)COc1ccc(CNc2ccc3[nH]c(=O)[nH]c3c2)cc1`, the inhibition was -1.62%. To `CC(C)(C)n1nnnc1C(c1cccs1)N(Cc1cccnc1)CC1CCCO1` (stereo not given) belongs 79.4% (active); to `CCNC(=O)C1(C)CCCN(C(=O)c2c(C)noc2C)C1` (stereo not given), -8.22%; to `O=C(c1cc(Cl)cc(Cl)c1)N1CCC(=O)N(C(COCc2ccccc2)Cc2ccccc2)CC1` (stereo not given), 7.3%. For `Clc1cccc(Cc2c(-c3cccc(Cl)c3)nc3ccc(Cl)cn23)c1`, the inhibition is -29.8%. The result for `COc1cccc(NC(=O)COc2cccnc2[N+](=O)[O-])c1` reads -7.66%; that for `C[C@@H]1CN([C@H](C)CO)C(=O)c2cc(Br)cnc2O[C@@H]1CN(C)Cc1cncnc1`, -11.6%.

Take `CCCCc1nc(NCc2ccccc2)c(C#N)c2c1CCCC2`: the inhibition is -5.37%. As for `CN1CCN(NC(=O)c2ccc(S(=O)(=O)N3CCCCCC3)cc2)CC1`, the inhibition was -2.56%. For the compound `O=C(NNC(=O)c1ccc(-c2ccccc2)cc1)Nc1ccccc1`, the inhibition was -2.91%. The result for `CN(Cc1ccccc1)C(=O)c1ccc(COc2ccccc2)cc1` reads -0.5%; that for `COc1ccccc1CC(=O)Nc1ccc(S(=O)(=O)N2CCCC2)cc1`, -9.64%.

On to `CCCCOc1ccc(C(=O)NN2CCN(C)CC2)cc1`, for which the inhibition was 44.4% (active). To `CN1C(=O)c2ccc(NC(=O)c3c(F)c(F)c(F)c(F)c3F)cc2C1=O` belongs -10%; to `Cc1ccc(C(=O)NC(C)C(c2cccs2)N2CCOCC2)cc1C` (stereo not given), -6.99%; to `O=C(O)CC/C(=N\NC(=O)c1ccc(F)cc1)c1ccc(Br)cc1`, -10.2%. For the compound `CSc1nc2sc3c(c2c(=O)[nH]1)CCc1ccccc1-3`, the inhibition is -1.53%. The result for `CCN(CC)S(=O)(=O)c1ccc(N(C)Cc2cccc(OC)c2OC)nc1` reads 7.81%. As for `O=c1[nH]c2ccccc2n1C1CCN(CCOc2ccccc2)CC1`, the inhibition is 78.4% (active). For `CCNC(=S)N(CCN(CC)CC)Cc1cc2cc3c(cc2[nH]c1=O)OCCO3`, the inhibition was -13%.

For the compound `C=C(C)c1cccc(C(C)(C)NC(=O)N2CCN(c3ncccn3)CC2)c1`, the inhibition is -3.97%. Turning to `CC(NC(=O)c1ccccc1SCC(=O)N1CCCC1)c1ccccc1` (stereo not given), the inhibition was -16.6%. To `O=C(NCc1ccccc1CN1CCCC1)C1CCN(S(=O)(=O)c2ccc(Cl)cc2)CC1` belongs 35.7% (active); to `OC[C@@H]1CN(Cc2ccc(F)cc2)C[C@H](n2cnc3c(NC4CCCC4)ncnc32)O1`, -0.24%. The result for `COc1ccc(OC)c(Cc2cnc3nc(N)nc(N)c3c2C)c1` reads -0.49%. Consider `COc1ccc(CN2CCCC(C(=O)N3CCCCC3)C2)cc1` (stereo not given), for which the inhibition was 5.19%.

For the compound `CC(O)(c1cccc(F)c1)c1nc(-c2ccc3c(c2)OCO3)cs1` (stereo not given), the inhibition was 1.89%. The result for `Cc1ccc(-c2c3c(=O)n(C)c(=O)n(C)c3cn2-c2ccccc2O)cc1` reads 7.07%. As to `CC(CCc1ccc(O)cc1)NCc1ccc(Cl)cc1Cl` (stereo not given), the inhibition was 30.2% (active). Consider `COc1ccccc1NC(=S)N1CCC(NC(=O)C23CC4CC(CC(C4)C2)C3)CC1`, for which the inhibition was -7.97%. On to `OC(c1ccccc1)C(CN1CCOCC1)c1ccccc1` (stereo not given), for which the inhibition is -25.3%. Consider `CC(=O)Nc1cc(-c2ccc(N3CCN(C)CC3)cc2)cn2c(-c3ccc(F)cc3)cnc12`, for which the inhibition is -18.1%. The result for `CC(=O)c1c(C)[nH]c(C(=O)COC(=O)c2cccc(S(=O)(=O)N(C)c3ccccc3)c2)c1C` reads 57% (active).

`Cc1cc2cc(CNC(=O)c3ccc(S(=O)(=O)N4CCOCC4)cc3)ccc2[nH]1`: the inhibition was 59.4% (active). To `O=C(Nc1cccc2ccccc12)c1[nH]c(-c2ccccc2)c2c1C(=O)N(C1CC1)C2=O` belongs -24.4%; to `COc1ccc(CNS(=O)(=O)c2ccc(NC(=O)N3CCCCC3)cc2)cc1`, 33.3% (active); to `FC(F)(F)c1cccc(N/N=C/c2ccccc2)c1`, -6.47%. To `Cc1ccc(NC(=O)CN(C)C(=O)c2cccc(S(=O)(=O)N3CCCC3)c2)cc1` belongs -6.53%. The result for `Clc1cccc(Cl)c1Cn1nnc(-c2cccs2)n1` reads -2.1%. Turning to `CN(CCOc1ccccc1)Cc1nc2cc(Cl)ccc2c(=O)[nH]1`, the inhibition is -3.58%. To `CCc1ccc(CN(C)C(C)C(=O)Nc2ccc(S(=O)(=O)N3CCCC3)cc2)cc1` (stereo not given) belongs 88.9% (active); to `COc1cccc(C(=O)OCC(=O)c2[nH]c(C)c(C(C)=O)c2C)c1`, 8.52%; to `N#Cc1ccc(OCCN2C(=O)NC3(CCSC3)C2=O)cc1` (stereo not given), 5.7%. As to `C=CCN(c1ccc(Cl)cc1)S(=O)(=O)c1cccc(C(=O)OCC(=O)N(C)C)c1`, the inhibition is -8.38%. On to `COc1ccc(/C=C2\SC(=S)N(CCC(=O)N3CCOCC3)C2=O)cc1OC`, for which the inhibition is -11%.

For `Cc1cccc(NS(=O)(=O)c2ccc([N+](=O)[O-])cc2)n1`, the inhibition was -16.4%.

Take `Cc1cccc(NC(=S)N2CCC(c3nc4ccccc4s3)CC2)c1`: the inhibition is 6.88%.

For `OC[C@@H]1CN(Cc2cccs2)C[C@H](n2cnc3c(NC4CCCC4)ncnc32)O1`, the inhibition is -11.8%.

Consider `CC(C)NC(=O)NCCCCCCS(C)=O` (stereo not given), for which the inhibition was -12%.

In the case of `COc1cccc(-n2cc3c(c2-c2ccccc2)c(=O)n(C)c(=O)n3C)c1`, the inhibition was 36.7% (active).

For the compound `CN(C)CCCO/N=C(\c1ccccc1)c1ccncc1`, the inhibition was 34.6% (active).

For `COc1ccc(CN2CCCC(C(=O)c3ccc(Cl)cc3)C2)cc1Cn1cncn1` (stereo not given), the inhibition was 75.4% (active).

On to `CCN(CC)CCn1c2c(c(SCC(=O)Nc3nc4ccccc4s3)nc1=O)CCCC2`, for which the inhibition is 42.1% (active). `COc1ccc(C(=O)NC2CC(C)(C)Cc3c2cnn3-c2ccccc2C)o1` (stereo not given): the inhibition is 0.26%. To `COc1cc(-c2nc(S(=O)(=O)c3ccc(Cl)cc3)c(N(C)C)o2)cc(OC)c1OC` belongs -1.63%; to `O=C(Nc1cccc(Cl)c1N1CCOCC1)c1cccnc1`, -2.23%; to `Cc1ccc(C(=O)Nc2ccc3c(c2)OCCO3)cc1S(=O)(=O)N1CCOCC1`, -13.2%.
